SARS PLP yeast: inhibitors of SARS-CoV papain-like protease in yeast; S. cerevisiae expressing SARS-CoV PLpro, growth rescue; Potency, µM (series often up to 32.9 µM), for inactives: top-dose activity, positive = growth rescue, most hits filed as activators; hit rate 0.19% among 330,000; further: potency means the concentration at half of the fitted maximal effect; 0% is about no effect; nearly all actives have a fitted effect of over 55% in size
Pf growth 96h: P. falciparum growth inhibition at 96 hours. Potency, µM (highest dose often 28.7 µM), without a hit: top-dose activity change, negative = inhibition, usual class: inhibitors. P. falciparum luciferase reporter growth, 96 h. hit rate 6.9% among 320,000; active means well fitted inhibition curve with a large enough effect; inconclusive means small, poorly fitted or top-dose-only effect, or another doubt; inactive means no such curve, though single readings can be large or run the other way; further: potency means the concentration at half of the fitted maximal effect; on the % scale 0 is the no-effect control and ±100 the full control effect
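Delayed-death screen, second-generation endpoint: infected erythrocytes, 2% hematocrit, 0.05% parasitemia final; 96 hours at 37 C, 5% CO2; luciferase detection reagent; luminescence decrease equals reduced growth.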
Shiga inhibitor: inhibitors of Shiga toxin in Vero cells. Vero cells, Shiga toxin protein synthesis inhibition reporter. inhibition, % at 38.7 µM. hit rate 9.2% among 290,000. AID 2315; in the data active means inhibition mostly above about 28%, no sharp cut-off; inactive means mostly below about 43%; further: 0% is about no effect
Cycloheximide cs: affects cycloheximide protein synthesis inhibition readout, counter-screen; hit rate 12% among 300,000; cell reporter, cycloheximide protein synthesis inhibition counterscreen; max response, %; in the data active means max response mostly above about 13%, no sharp cut-off; inactive means mostly below about 14%; further: read at 38.3 µM for the half of the compounds with a filed dose; 0% is about no effect
Pf growth 48h: inhibits P. falciparum growth in the first generation, 48 h; hit rate 5.9% among 310,000; AID 504832; P. falciparum luciferase growth in erythrocytes, 48 h; Potency, µM (doses to about 28.7 µM), for the others: top-dose activity change, negative = inhibition, hits mostly inhibitors; active means well fitted inhibition curve with a large enough effect; inconclusive means small, poorly fitted or top-dose-only effect, or another doubt; inactive means no such curve, though single readings can be large or run the other way; further: potency means the concentration at half of the fitted maximal effect; on the % scale 0 is the no-effect control and ±100 the full control effect
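A one-generation exposure of luciferase-tagged malaria parasites in RPMI 1640/Albumax erythrocyte culture, 37 C and 5% CO2. Inhibition is inferred from decreased luminescence after adding detection reagent.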
NS1 function inh: influenza NS1 inhibition; Potency, µM (top dose mostly 46.1 µM), for inactives: top-dose activity, positive = more growth; hit rate 0.4% among 270,000; AID 2326; further: potency means the concentration at half of the fitted maximal effect; actives are rising curves; nearly all actives have a fitted effect of over 50% in size
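Recovery from NS1-induced slow growth read by OD600 in budding yeast switched to galactose assay medium (pH 6.0, -URA) at 1:100 dilution. Compound 23 nl per well; the matching strain lacking NS1 serves as control.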
* marks the source's active call; other numbers are inactive results. Only some compounds are listed: those with a hit (about 21% of all), similar ones and a draw of the others. Unless noted, the call rests on the fitted dose curve.

For COc1ccc(C(=O)NCCNc2ccccc2[N+](=O)[O-])cc1 the results were SARS PLP yeast 0.5%, Pf growth 96h 21.5%, Shiga inhibitor 77.0*, Cycloheximide cs 32.3*, Pf growth 48h 50.0% and NS1 function inh -8.7%.
For CCOC(=O)C1CCCN(C(=O)c2ccc3nc(-c4ccc(OC)c(OC)c4)c(-c4ccc(OC)c(OC)c4)nc3c2)C1 (stereo not given) the results were SARS PLP yeast 2.2%, Pf growth 96h 35.6%, Shiga inhibitor -1.7, Cycloheximide cs -3.3, Pf growth 48h inconclusive and NS1 function inh -8.8%.
`COc1ccc(C(=O)Nc2ccc3c(c2)nc(CN2CCCC2)n3C)cc1` gave SARS PLP yeast 7.1%, Pf growth 96h 7.8%, Shiga inhibitor -5.0, Cycloheximide cs 6.3 and Pf growth 48h 8.3%.
For CCOC(=O)[C@H]1[C@H]2COc3ccc(Cl)cc3[C@@H]2N2C(=O)c3cc(Br)ccc3NC(=O)[C@@]12C the results were SARS PLP yeast 0.7%, Pf growth 96h inconclusive and Pf growth 48h inconclusive.
O=C(/C=C/c1ccc([N+](=O)[O-])cc1)OCC(=O)N1c2ccccc2Sc2ccccc21 was read as SARS PLP yeast 14.2%, Pf growth 96h 0.4%, Shiga inhibitor -11.5, Cycloheximide cs -1.5, Pf growth 48h 2.3% and NS1 function inh 8.2%.
`CN1CCN(c2ccc(NC(=O)CN3CCOCC3)cc2F)CC1` gave SARS PLP yeast 0.9%, Pf growth 96h inconclusive, Shiga inhibitor 1.2, Cycloheximide cs -3.2 and Pf growth 48h inconclusive.
`COc1ccc(C(CNC(=O)c2oc3cc(C)c(Cl)cc3c2C)N2CCCCC2)cc1` (stereo not given) gave SARS PLP yeast 6.2%, Pf growth 96h -5.3%, Shiga inhibitor -9.1, Cycloheximide cs -5.0, Pf growth 48h 5.22µM* and NS1 function inh 19.4%.
For CC(Nc1ncnc2nc[nH]c12)c1ccccc1 (stereo not given) the results were SARS PLP yeast 3.2%, Pf growth 96h 13.1µM*, Shiga inhibitor 12.3, Cycloheximide cs 2.2, Pf growth 48h inconclusive and NS1 function inh -32.0%.
Screening COc1cc(C(CCN2CCCC2)c2c(OC)cc(OC)c3c(-c4ccccc4)cc(=O)oc23)cc(OC)c1OC (stereo not given) returned SARS PLP yeast -1.9%, Pf growth 96h 1.85µM*, Shiga inhibitor -13.9, Cycloheximide cs -12.5, Pf growth 48h 2.33µM* and NS1 function inh inconclusive.
Screening CCOC(=O)c1sc2nc(CSc3ccccc3)nc(NCCN(C)C)c2c1C returned SARS PLP yeast -1.6%, Pf growth 96h inconclusive, Shiga inhibitor 15.1, Cycloheximide cs 15.0 and Pf growth 48h inconclusive.
For Cc1cc(C)cc(OCc2ccc(C(=O)NN)o2)c1 the results were SARS PLP yeast -1.1%, Pf growth 96h 31.3%, Shiga inhibitor 21.3, Cycloheximide cs 1.1, Pf growth 48h 30.9% and NS1 function inh 10.1%.
For CCOCCCNC(=S)NNC(=O)CCn1nc(C)c(Br)c1C the results were SARS PLP yeast -12.9%, Shiga inhibitor -7.4, Cycloheximide cs -4.9, Pf growth 48h 2.9% and NS1 function inh -2.9%.
Cc1cc(NS(=O)(=O)c2ccc(Nc3nc(-c4sc(C)nc4C)cs3)cc2)no1 was read as SARS PLP yeast 9.6%, Pf growth 96h 1.5%, Shiga inhibitor 14.9, Cycloheximide cs -2.7 and NS1 function inh -5.0%.
COc1ccc(C(=O)c2c3ccc(OC)cc3[n+]([O-])n2Cc2ccc(C(N)=O)cc2)cc1 was read as SARS PLP yeast -1.2%, Pf growth 96h inconclusive and Pf growth 48h inconclusive.
CCOC(=O)c1cnc2ccc(OCC)cc2c1N1CCN(C)CC1 was read as SARS PLP yeast 6.1%, Pf growth 96h 0.0%, Shiga inhibitor 15.1, Cycloheximide cs -0.6, Pf growth 48h 8.28µM* and NS1 function inh -6.3%.
Screening CCOC(=O)C(C)Sc1nc(=O)n2cccc(C)c2n1 (stereo not given) returned SARS PLP yeast -3.1%, Pf growth 96h 2.2%, Shiga inhibitor -1.5, Cycloheximide cs 7.8 and Pf growth 48h 0.8%.
For CCOc1ccc2nc(N3CCCC(C(=O)N4CCN(CC)CC4)C3)sc2c1 (stereo not given) the results were SARS PLP yeast 3.3%, Pf growth 96h -13.9%, Shiga inhibitor 38.4, Cycloheximide cs 25.5* and NS1 function inh 1.9%.
Screening COc1cc(CN(C)CC2CCCN(CCc3ccc(F)cc3)C2)c(Cl)cc1O (stereo not given) returned SARS PLP yeast 0.2%, Pf growth 96h inconclusive, Shiga inhibitor 1.8, Cycloheximide cs -3.4, Pf growth 48h 11.7µM* and NS1 function inh 18.8%.
`CCOC(=O)[C@@H]1[C@H]2COc3ccccc3[C@@H]2N2C(=O)N(c3cccc(Cl)c3)C(=O)[C@@]12C` gave SARS PLP yeast 3.2%, Pf growth 96h 10.4µM*, Shiga inhibitor 17.2, Cycloheximide cs -0.6, Pf growth 48h -71.4% and NS1 function inh -51.3%.
NC(=O)c1ccc(-c2noc(-c3ccccc3F)n2)cc1 was read as SARS PLP yeast 3.3%, Pf growth 96h 226.8% and Pf growth 48h 236.5%.
Screening Cc1ccc(NC(=O)NCc2ccccn2)cc1Cl returned SARS PLP yeast -0.4%, Pf growth 96h 76.2%, Shiga inhibitor 39.1*, Cycloheximide cs 24.6*, Pf growth 48h 30.4% and NS1 function inh -3.1%.
`COc1ccc(NC(=O)c2c3c(nc4ccccc24)CCN(Cc2ccccc2)C3)c(OC)c1` gave SARS PLP yeast -8.8%, Pf growth 96h 9.28µM*, Shiga inhibitor -13.0, Cycloheximide cs 7.1 and Pf growth 48h 7.38µM*.
`COC(=O)c1sc(NC(=O)c2ccc([N+](=O)[O-])o2)c(C#N)c1C` gave SARS PLP yeast 1.1%, Pf growth 96h inconclusive, Shiga inhibitor 29.7, Cycloheximide cs 11.4, Pf growth 48h 45.2% and NS1 function inh -50.4%.
CC1(C)CC2(CC(c3ccc(F)cc3)c3ccc(O)cc3O2)NC(=S)N1 (stereo not given) was read as SARS PLP yeast 4.3%, Pf growth 96h -16.5%, Shiga inhibitor -7.0, Cycloheximide cs -2.7, Pf growth 48h 2.33µM* and NS1 function inh -68.8%.
Screening Cc1cccc(C(=O)Nc2ccc(NC(=O)Cc3ccc(Cl)cc3)cc2)c1 returned SARS PLP yeast 9.4%, Pf growth 96h 11.7µM*, Shiga inhibitor -5.8, Cycloheximide cs -2.7, Pf growth 48h 15.8% and NS1 function inh 6.8%.
O=C(NCc1ccc(Cl)cc1)C1CCN(C(=O)c2ccc(Cl)cc2)CC1 was read as SARS PLP yeast -5.0%, Pf growth 96h inconclusive and Pf growth 48h inconclusive.
O=C(NCCc1ccc(Cl)cc1)c1ccc(OCC2CCCO2)cc1 (stereo not given) was read as SARS PLP yeast -1.0%, Pf growth 96h -4.9%, Shiga inhibitor 92.0*, Cycloheximide cs 33.4*, Pf growth 48h 31.0% and NS1 function inh 15.5%.
`Cc1cc(C)nc(/N=C(\N)Nc2ccc(OCCC(C)C)cc2)n1` gave SARS PLP yeast 1.5%, Pf growth 96h inconclusive, Shiga inhibitor -6.8, Cycloheximide cs -0.5, Pf growth 48h 10.4µM* and NS1 function inh -1.7%.
Screening N#C/C(=C/c1ccc(-c2cc(C(=O)O)cc(C(=O)O)c2)o1)c1nc2ccccc2s1 returned SARS PLP yeast 0.0%, Pf growth 96h 28.5%, Shiga inhibitor -1.1, Cycloheximide cs 8.0 and Pf growth 48h 8.9%.
